Common to all, as to assay type: functional
Test [1] concerns Plasmodium falciparum. The experiment in a line: GSK_TCMDC: Inhibition of Plasmodium falciparum 3D7 in whole red blood cells, using parasite LDH activity as an index of growth. Test compounds present at 2uM.
Test [2] deals with Plasmodium falciparum. The experiment in a line: GSK_TCMDC: Inhibition of Plasmodium falciparum Dd2 in whole red blood cells, using parasite LDH activity as an index of growth. Test compounds present at 2uM.
The subject of the next test is HepG2. The experiment in a line: GSK_TCMDC: Percent inhibition of human HepG2 cell line. Test compounds present at 10uM.

Among the data in ChEMBL document CHEMBL1157539, “Thousands of chemical starting points for antimalarial lead identification” (Nature, 2010) are Inhibition values, retold here.

As for `Cc1ccccc1C1CCN(C2CCC(NC(=O)/C=C/c3c(F)ccc(F)c3F)CC2)CC1` (stereo unspecified), the Inhibition (usually the drop in the measured response relative to a control, in per cent) is reported as 82% with Plasmodium falciparum [1], 33% with Plasmodium falciparum [2] and 37% with HepG2.

For `O=C(Nc1ccc(S(=O)(=O)N2CCCCC2)cc1)c1cc(-c2cc(Cl)ccc2O)n[nH]1`, the Inhibition is 97% in the test on Plasmodium falciparum [1], 87% in the test on Plasmodium falciparum [2] and 36% with HepG2.

As to `CN(C)CCNCc1ccc(-c2ccc(-c3nc4cc(F)ccc4[nH]3)cc2)cc1.O=C(O)C(F)(F)F`, the results for the Inhibition in the test on Plasmodium falciparum [1], in the test on Plasmodium falciparum [2] and in the test with HepG2 were 100%, 99% and 8%, respectively.

Turning to `O=C(/C=C/c1ccc(Cl)c(Cl)c1)NCC1CCN(Cc2ccc(O)cc2)CC1.O=C(O)C(F)(F)F`, the figures for the Inhibition with Plasmodium falciparum [1], in the test with Plasmodium falciparum [2] and in the test with HepG2 were 98%, 0% and 4%, respectively.

`O=C(NCCNc1ccnc2cc(Cl)ccc12)c1ccccc1F`: the Inhibition in the test on Plasmodium falciparum [1] amounted to 99%; in the test on Plasmodium falciparum [2] it was 98%; in the test on HepG2, 30%.

Turning to `CCN(CC)S(=O)(=O)c1ccc(Cl)c(C(=O)Nc2ccc3nc(C)sc3c2)c1`, the Inhibition with Plasmodium falciparum [1] came to 96%; in the test on Plasmodium falciparum [2], 94%; in the test with HepG2, 9%.

With `CC(C)Nc1cc(C(=O)N[C@@H](Cc2ccccc2)[C@H](O)CNC(C)(C)c2cccc(C(F)(F)F)c2)cc(N2CCCCS2(=O)=O)c1.O=CO`, the Inhibition with Plasmodium falciparum [1] was 98%; with Plasmodium falciparum [2], 98%; in the test with HepG2, 9%.

With `CCCCCCCCc1c(C)[nH]c(C)c(Cl)c1=O`, the Inhibition in the test on Plasmodium falciparum [1] was determined as 96%; with Plasmodium falciparum [2], 95%; with HepG2, 0%.

Regarding `Oc1ccc(Cl)cc1CN1CCCC(COC(c2ccc(F)cc2)c2ccc(F)cc2)C1` (stereo unspecified), the Inhibition in the test with Plasmodium falciparum [1] is reported as 98%; with Plasmodium falciparum [2], 100%; with HepG2, 20%.

Consider `Cc1cccc2nc(-c3cccc(-c4ccc(CNCc5cnn(-c6ccccc6)n5)cc4)c3)[nH]c12.O=C(O)C(F)(F)F`, for which the Inhibition in the test with Plasmodium falciparum [1] came out at 100%; in the test with Plasmodium falciparum [2], 66%; in the test on HepG2 it was 20%.

Take `COc1cc([N+](=O)[O-])ccc1NC(=O)Nc1ccc(OC(F)(F)F)cc1`: the figures for the Inhibition with Plasmodium falciparum [1], with Plasmodium falciparum [2] and with HepG2 were 84%, 72% and 14%, respectively.

Take `CCCCCCCN1CCC(NC(=O)Nc2ccnc3ccc(OC)cc23)C(CO)C1.O=C(O)C(=O)O` (stereo unspecified): the Inhibition in the test on Plasmodium falciparum [1] is recorded as 94%; in the test with Plasmodium falciparum [2], 69%; in the test on HepG2, 23%.

As to `COc1ccc2nccc(NC(=O)OC3CCC(NCc4ccc5c(n4)NC(=O)CS5)CC3)c2c1` (stereo unspecified), the Inhibition amounted to 98% with Plasmodium falciparum [1], 39% in the test on Plasmodium falciparum [2] and 9% with HepG2.

As to `CN1CCN(c2ncnc3ccc(NC(=O)Nc4ccc(Cl)c(Cl)c4)cc23)CC1`, the results for the Inhibition in the test on Plasmodium falciparum [1], with Plasmodium falciparum [2] and in the test with HepG2 were 100%, 89% and 7%, respectively.

Turning to `Cc1cc(NC(=O)c2coc3cc(F)c(N4CC(C)N(C)C(C)C4)cc23)ccc1-n1ccnc1.Cl` (stereo unspecified), the Inhibition is given as 96% in the test on Plasmodium falciparum [1], 42% in the test with Plasmodium falciparum [2] and 0% in the test with HepG2.

Regarding `CCNC[C@@H](O)[C@H](Cc1ccccc1)NC(=O)c1cc2c3c(c1)c(CC)cn3CCS(=O)(=O)N2C.O=CO`, the Inhibition in the test with Plasmodium falciparum [1] is 99%; with Plasmodium falciparum [2], 65%; in the test on HepG2, 0%.

Take `OC(CNCc1ccccc1OCc1ccccc1)c1cc(C(F)(F)F)cc(C(F)(F)F)c1` (stereo unspecified): the figures for the Inhibition with Plasmodium falciparum [1], in the test with Plasmodium falciparum [2] and in the test on HepG2 were 100%, 99% and 3%, respectively.

In the case of `Cc1ccc(NC(=O)c2ccc(N3CCC(c4ccccc4C)CC3)nc2)cc1.O=C(O)C(F)(F)F`, the Inhibition in the test with Plasmodium falciparum [1] was 83%; in the test with Plasmodium falciparum [2] it was 72%; with HepG2, 49%.

In the case of `CCOC(=O)N1CCN(CCCNc2c3ccc(Cl)cc3nc3ccc(OC)cc23)CC1`, the Inhibition in the test with Plasmodium falciparum [1] is given as 100%; in the test with Plasmodium falciparum [2], 100%; in the test with HepG2, 52%.

For `COc1cc(C(=O)N2CCOC(CCN3CCC4c5ccccc5CC43)(c3ccc(Cl)c(Cl)c3)C2)cc(OC)c1OC` (stereo unspecified), the Inhibition with Plasmodium falciparum [1] was 88%; in the test with Plasmodium falciparum [2], 82%; with HepG2, 32%.

Take `COc1ccc(CNC2Cc3ccccc3C2)cc1-c1ccc(S(=O)(=O)NCc2cccnc2)s1.O=C(O)C(F)(F)F`: the figures for the Inhibition in the test on Plasmodium falciparum [1], in the test with Plasmodium falciparum [2] and with HepG2 were 91%, 18% and 49%, respectively.

`COc1ccc(Nc2nccc(-c3c(-c4cccc(NC(=O)c5c(F)cccc5F)c4)nn4ccccc34)n2)cc1Cl`: the figures for the Inhibition in the test on Plasmodium falciparum [1], with Plasmodium falciparum [2] and in the test with HepG2 were 95%, 71% and 61%, respectively.

Take `Cc1cc(=NN=Cc2ccc(Cl)cc2)c2ccccc2[nH]1`: the Inhibition with Plasmodium falciparum [1] came out at 100%; in the test with Plasmodium falciparum [2] it was 87%; in the test on HepG2, 5%.

With `Cc1cccc2nc(-c3ccc(-c4cccc(CNCCc5ccncc5)c4)cc3)[nH]c12.O=C(O)C(F)(F)F`, the Inhibition with Plasmodium falciparum [1] came out at 100%; in the test on Plasmodium falciparum [2] it was 95%; in the test on HepG2 it was 28%.

For the molecule `CCN(CC)CCOc1ccc(NC(=O)c2oc3ccccc3c2C=Cc2ccccc2)cc1.O=C(O)/C=C/C(=O)O`, the Inhibition worked out at 98% with Plasmodium falciparum [1], 54% in the test with Plasmodium falciparum [2] and 51% with HepG2.

`CC(C)CCC[C@@H]([C@@H](CC1CCCCC1)C(=O)N[C@@H](CCCCNC(=O)OCc1ccccc1)C(=O)Nc1nccs1)N(O)C=O`: the Inhibition amounted to 98% in the test with Plasmodium falciparum [1], 90% in the test on Plasmodium falciparum [2] and 0% in the test on HepG2.

Regarding `O=C(/C=C/c1ccc(Cl)c(Cl)c1)NCCCCCN1CCCN(C(=O)Nc2ccc([N+](=O)[O-])cc2)CC1`, the figures for the Inhibition in the test with Plasmodium falciparum [1], in the test on Plasmodium falciparum [2] and in the test with HepG2 were 97%, 28% and 32%, respectively.
